Screening results from PubChem.
TGFb inhibitor = blocks TGF-b signaling. Potency, µM (titrated, usually from 46.1 µM), without a hit: at the top dose activity, negative = inhibition, most hits filed as inhibitors. 1.2% of 410,000 active. HepG2 CAGA-GFP TGF-b/SMAD3 reporter, GFP fluorescence, 18 h; TGF-beta stimulated, 500 pg/mL final; further: potency means the concentration at half of the fitted maximal effect; on the % scale 0 is the no-effect control and ±100 the full control effect; nearly all actives have a fitted effect of over 65% in size
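HEPG2 CAGA-GFP cells (1000/well, DMEM with 1% FBS) were pre-incubated 2 h at 37 degrees C, given compound by pin tool, then stimulated with TGF-beta at 500 pg/mL final for 18 h before per-cell GFP fluorescence imaging.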
IL1B secr inh = inflammasome signaling inhibition, IL-1 beta readout; 4.7% of 360,000 active; activity change, % at 57.5 µM; AID 743279; THP-1 LPS/ATP IL-1B secretion, AlphaLISA, 16 h; stronger effect = lower value; in the data active means activity change below about -50%; inconclusive means mostly about -30% to -49%; further: on the % scale 0 is the no-effect control and ±100 the full control effect
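THP-1 cells pretreated 1 hr with compounds (up to 57.5 uM final), then stimulated with LPS (250 ng/mL final) plus ATP (1.25 mM final); secreted IL-1B measured by AlphaLISA after 16 hr, decreased signal indicating inhibition.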
ASM inhibitor = inhibitors of human secretory acid sphingomyelinase | placental ASM, HMU-PC fluorogenic substrate, 60 min | Potency, µM (highest dose often 57.5 µM), for inactives: at the top dose activity change, negative = inhibition, hits mostly inhibitors | 0.006% of 340,000 active | AID 504937; further: potency means the concentration at half of the fitted maximal effect
Target sequence (P17405 47-631 limits assumed): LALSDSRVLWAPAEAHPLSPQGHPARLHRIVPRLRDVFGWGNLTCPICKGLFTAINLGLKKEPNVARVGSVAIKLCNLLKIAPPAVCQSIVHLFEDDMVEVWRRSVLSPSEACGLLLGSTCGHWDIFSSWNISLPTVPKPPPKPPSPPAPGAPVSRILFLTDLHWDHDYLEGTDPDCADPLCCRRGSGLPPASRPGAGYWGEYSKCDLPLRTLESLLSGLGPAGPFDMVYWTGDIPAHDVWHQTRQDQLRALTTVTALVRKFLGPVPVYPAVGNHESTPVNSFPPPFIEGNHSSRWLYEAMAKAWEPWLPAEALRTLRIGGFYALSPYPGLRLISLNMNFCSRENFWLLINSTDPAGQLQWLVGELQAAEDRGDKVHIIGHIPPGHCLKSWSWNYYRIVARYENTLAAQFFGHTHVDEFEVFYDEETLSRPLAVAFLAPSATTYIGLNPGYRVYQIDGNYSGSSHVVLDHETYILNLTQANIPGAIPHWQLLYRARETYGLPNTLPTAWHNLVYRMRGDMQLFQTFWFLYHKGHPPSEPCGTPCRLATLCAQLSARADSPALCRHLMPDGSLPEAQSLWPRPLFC
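Fluorogenic HMU-PC substrate (9 uM final) is turned over by placental ASM in 60 min at 37 C after a 10 min compound preincubation. Reaction ended by alkaline stop (pH 10), with fluorescence read at 386/447 nm.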
DT40 TDP1 CPT = DT40-hTDP1 cell growth loss with CPT | chicken DT40 Tdp1-/-;hTDP1 cells + 20 nM CPT, ATP luminescence, 48 h | Potency, µM (series often up to 46.2 µM), for inactives: top-dose activity change, negative = growth inhibition, most hits filed as inhibitors | 12% of 420,000 active | AID 686979; further: potency means the concentration at half of the fitted maximal effect; on the % scale 0 is the no-effect control and ±100 the full control effect; nearly all actives have a fitted effect of over 55% in size
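Cell growth measured by CellTiter-Glo luminescence after a minimum 48 h, 37 C compound exposure with 20 nM CPT in Tdp1-knockout DT40 cells stably expressing hTDP1, seeded 400/well; qHTS titration format.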
TDP1 cell noCPT = qHTS for Inhibitors of human tyrosyl-DNA phosphodiesterase 1 (TDP1): qHTS in cells in absence of CPT; DT40 Tdp1-/- hTDP1 cells, no CPT, ATP luminescence, 48 h; Potency, µM (titrated, usually from 46.2 µM), for the others: at the highest dose activity change, negative = growth inhibition, most hits filed as inhibitors; 15% of 420,000 active; AID 686978, 2013; further: potency means the concentration at half of the fitted maximal effect; on the % scale 0 is the no-effect control and ±100 the full control effect; nearly all actives have a fitted effect of over 55% in size
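Stably hTDP1-transfected Tdp1-null chicken DT40 cells were treated with library compounds minus camptothecin and grown for at least 48 hr at 37 °C, after which cellular ATP was quantified by luminescence.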
HepG2 tox = HepG2 cytotoxicity, counter-screen for TGF-b inhibitors | 0.76% of 410,000 active | HepG2 CAGA-GFP viability, ATP luminescence, 18 h | Potency, µM (highest dose often 46.1 µM), for inactives: at the top dose activity change, negative = cytotoxicity, most hits filed as cytotoxic; further: potency means the concentration at half of the fitted maximal effect
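HepG2 CAGA-GFP cells (1000/well, DMEM with 1% FBS) received compound, then TGF-beta at 500 pg/mL final, and were incubated 18 hours at 37 degrees C. Viability was read by CellTiter-Glo luminescence. Media-only wells were set as complete cell-killing and DMSO as no toxicity.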
Starred values were filed as active, the others as inactive. Rows were chosen to be rich in hits. Some 19% of all compounds tested hit in one or more screens of this group. Unless noted, the call rests on the fitted dose curve; in most records, active means well fitted curve in the direction sought with a large enough effect; inconclusive means small, poorly fitted or top-dose-only effect, or another doubt; inactive means no such curve, though single readings can be large; an effect the other way counts as inactive or inconclusive.

Results for O=C(c1ccc([N+](=O)[O-])cc1)N(Cc1ccccc1)c1ccccn1 ?
TGFb inhibitor: 13%; IL1B secr inh: -9; ASM inhibitor: 1%; DT40 TDP1 CPT: 20%; TDP1 cell noCPT: -17%; HepG2 tox: 14%

How did CCC1CCCCN1C(=O)CSc1nnc(-c2ccc(OC)cc2)o1 (stereo not given) do in these assays?
TGFb inhibitor: -12%; IL1B secr inh: -7; ASM inhibitor: -6%; DT40 TDP1 CPT: inconclusive; TDP1 cell noCPT: 21µM*; HepG2 tox: -12%

What do the screens show for `O=C(C1CCN(S(=O)(=O)c2cccc3cccnc23)CC1)N1CCCC1`?
TGFb inhibitor: -12%; IL1B secr inh: -4; ASM inhibitor: 3%; DT40 TDP1 CPT: -7%; TDP1 cell noCPT: -6%; HepG2 tox: -17%

How did O=C(c1ccc2ccccc2c1)N1CCN(S(=O)(=O)/C=C/c2ccccc2)CC1 do in these assays?
TGFb inhibitor: 1%; IL1B secr inh: -26; ASM inhibitor: -4%; DT40 TDP1 CPT: 16µM*; TDP1 cell noCPT: 26µM*; HepG2 tox: 4%

What do the screens show for `COc1ccc(S(=O)(=O)NCc2ccccn2)cc1OC`?
TGFb inhibitor: 7%; IL1B secr inh: 40; ASM inhibitor: 7%; DT40 TDP1 CPT: 8%; TDP1 cell noCPT: -3%; HepG2 tox: 5%

How did CCOc1ccc(Nc2nc(N)nc(CSC(=S)N3CCN(c4ccccc4)CC3)n2)cc1 do in these assays?
TGFb inhibitor: -1%; IL1B secr inh: -1; ASM inhibitor: -4%; DT40 TDP1 CPT: 15µM*; TDP1 cell noCPT: 18µM*; HepG2 tox: -15%

How did O=C(N1CCOCCOc2ccccc2OCCOCC1)C(F)(F)F do in these assays?
TGFb inhibitor: 1%; IL1B secr inh: 0; ASM inhibitor: -1%; DT40 TDP1 CPT: -7%; TDP1 cell noCPT: 14%; HepG2 tox: -5%

What do the screens show for `O=C(c1ccco1)N1CCN(C(=O)N2c3ccccc3Sc3ccccc32)CC1`?
TGFb inhibitor: inconclusive; IL1B secr inh: 21; ASM inhibitor: -3%; DT40 TDP1 CPT: 0.23µM*; TDP1 cell noCPT: 0.63µM*; HepG2 tox: 2%

What do the screens show for `Cn1nc(C(=O)Nc2nc(-c3ccc(F)cc3)cs2)ccc1=O`?
TGFb inhibitor: inconclusive; IL1B secr inh: inconclusive; ASM inhibitor: 0%; DT40 TDP1 CPT: inconclusive; TDP1 cell noCPT: 6.5µM*; HepG2 tox: -15%

What do the screens show for `Cc1ccc(-c2nc(C(=O)NC3CCCCCC3)no2)cc1`?
TGFb inhibitor: -7%; IL1B secr inh: -6; ASM inhibitor: -8%; DT40 TDP1 CPT: inconclusive; TDP1 cell noCPT: 18µM*; HepG2 tox: -20%

Results for CCc1ccc(NC(=O)Cn2nc(C(F)(F)F)c3c2CCC3)cc1 ?
TGFb inhibitor: -15%; IL1B secr inh: inconclusive; ASM inhibitor: -1%; DT40 TDP1 CPT: inconclusive; TDP1 cell noCPT: inconclusive; HepG2 tox: -3%

Results for CCOc1ccc(NC(=O)C2CCCN(c3nc(C)cc(C)n3)C2)cc1 (stereo not given) ?
TGFb inhibitor: 11%; IL1B secr inh: 16; ASM inhibitor: 2%; DT40 TDP1 CPT: inconclusive; TDP1 cell noCPT: -21%; HepG2 tox: 8%

What do the screens show for `Cc1noc(C)c1S(=O)(=O)Nc1ccc2c(c1)C(=O)N([C@H](C)CO)C[C@H](C)[C@@H](CN(C)C(=O)NC1CCCCC1)O2`?
TGFb inhibitor: -3%; IL1B secr inh: -1; ASM inhibitor: 1%; DT40 TDP1 CPT: -1%; TDP1 cell noCPT: 3%; HepG2 tox: -2%

Results for C=CCn1c(=NC(=O)CN2C(=O)CCC2=O)sc2cccc(OC)c21 ?
TGFb inhibitor: -1%; IL1B secr inh: -16; ASM inhibitor: 2%; DT40 TDP1 CPT: inconclusive; TDP1 cell noCPT: inconclusive; HepG2 tox: -7%

Results for O=C(CCNS(=O)(=O)c1ccccc1C(F)(F)F)NC1CCCCCC1 ?
TGFb inhibitor: 0%; IL1B secr inh: -1; ASM inhibitor: 4%; DT40 TDP1 CPT: -14%; TDP1 cell noCPT: -9%; HepG2 tox: -3%

What do the screens show for `O=C(Nc1cccc(C(F)(F)F)c1)c1ccc2snnc2c1`?
TGFb inhibitor: 3%; DT40 TDP1 CPT: -24%; TDP1 cell noCPT: 4%; HepG2 tox: -21%

What do the screens show for `COC(=O)CC1C(=O)NCCN1C(=O)c1c(F)cccc1F` (stereo not given)?
TGFb inhibitor: 7%; IL1B secr inh: 7; ASM inhibitor: 1%; DT40 TDP1 CPT: -11%; TDP1 cell noCPT: -1%; HepG2 tox: -1%

How did CCOC(=O)c1c(C)[nH]c(C)c1S(=O)(=O)N(C)CC(=O)N(C)Cc1ccccc1 do in these assays?
TGFb inhibitor: 0%; IL1B secr inh: 0; ASM inhibitor: 6%; DT40 TDP1 CPT: -19%; TDP1 cell noCPT: 0%; HepG2 tox: -3%

Results for CN(C)C=Nc1ncc2c3ccccc3n(Cc3ccccc3)c2c1C#N ?
TGFb inhibitor: -36%; IL1B secr inh: -4; ASM inhibitor: 10%; DT40 TDP1 CPT: -26%; TDP1 cell noCPT: inconclusive; HepG2 tox: -3%

What do the screens show for `Cc1ccc(Nc2nnc(SCC3CCCCO3)s2)cc1` (stereo not given)?
TGFb inhibitor: -3%; IL1B secr inh: -7; ASM inhibitor: 3%; DT40 TDP1 CPT: -2%; TDP1 cell noCPT: inconclusive; HepG2 tox: -20%

What do the screens show for `CCCCc1cc(=O)oc2cc(OCc3cc(OC)c(OC)c(OC)c3)c(Cl)cc12`?
TGFb inhibitor: 13%; IL1B secr inh: 18; ASM inhibitor: inconclusive; DT40 TDP1 CPT: inconclusive; TDP1 cell noCPT: 15µM*; HepG2 tox: -15%

How did CCOc1ccc(C2Nc3ccc4ccccc4c3-c3c2c(=O)oc2ccccc32)cc1 (stereo not given) do in these assays?
TGFb inhibitor: 1%; IL1B secr inh: -55*; ASM inhibitor: inactive; DT40 TDP1 CPT: inconclusive; TDP1 cell noCPT: inconclusive; HepG2 tox: -6%

What do the screens show for `COc1ccc(S(=O)(=O)CCC(=O)N2CCN(c3ccc(C(C)=O)cc3)CC2)cc1`?
TGFb inhibitor: -2%; IL1B secr inh: 0; ASM inhibitor: 4%; DT40 TDP1 CPT: inconclusive; TDP1 cell noCPT: 15µM*; HepG2 tox: -20%

How did Cc1ccc(NC(=O)c2ccccc2OCC(=O)Nc2ccccc2F)cc1S(=O)(=O)N(C)C do in these assays?
TGFb inhibitor: -2%; IL1B secr inh: -18; ASM inhibitor: -15%; DT40 TDP1 CPT: 16µM*; TDP1 cell noCPT: 21µM*; HepG2 tox: -9%
